Measured values as given in PubChem BioAssay AID1345083 (National Center for Advancing Translational Sciences (NCATS), 2018).
Screen size: about 94,000 compounds; about 6,200 (6.6%) were called active. Inconclusive results (about 31%) are left out. Only a selection was taken, and actives are over-represented in it overall. A number with no mark means an inactive call. Calls come from the whole dose curve; as a rule, active = well fitted inhibition curve with a large enough effect; inconclusive = small, poorly fitted or top-dose-only effect; inactive = flat fitted curve, though single readings scatter.

assay: Cytotoxic Profiling in HEK 293 Cell Line of Diverse Libraries Using Quantitative High-Throughput Screening; settings: HEK 293 viability, ATP luminescence (CellTiter-Glo), 48-72 h; series mostly up to 115 µM; activity change, negative = cytotoxicity: at the top concentration; note: nearly all actives have a fitted effect of over 60% in size
Method in brief: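 HEK 293 cells at 250 cells/well were exposed to compounds by pintool transfer for 48 or 72 hr at 37 degree Celsius, 5% CO2. Viability was read as ATP-coupled luminescence with CellTiter-Glo after 10 min at room temperature.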
% is set by controls: 0 for no effect and ±100 for the full control effect; potency is the fitted concentration of half-maximal effect.

In order of rising “activity change, negative = cytotoxicity” value:
1. CCCc1nn(-c2cccc(F)c2)c(OC(C)=O)c1-c1ccc(NC(C)=O)cc1  -31.7%
2. COc1ccc(CC(=O)N2CCC(Cc3nc(C(C)C)no3)CC2)cc1Cl  -27.9%
3. COc1ccccc1CN1CCc2nc(C(C)C)nc(-c3ccc(O)cc3)c2C1  -27.8%
4. O=C(c1ccc2c(c1)[nH]c(=O)n2C1CCC(O)CC1)N1CCc2ccccc2C1 (stereo not given)  -26%
5. CN(CCO)CC1(O)CCCN(Cc2ccccc2F)C1=O (stereo not given)  -25.7%
6. COc1ccc(NC(=O)c2ccc3c(c2)N(S(C)(=O)=O)CC3)cc1OC  -25%
7. CC1=C[C@@H](CNC(=O)CC2(CC(=O)O)CCCC2)[C@H](C(C)C)C[C@H]1Cc1nc2c(C)cccc2[nH]1  -24.7%
8. Cc1ccc(C)c2c(=O)cc(CN3CCN(CCn4cncn4)CC3)[nH]c12  -24%
9. CCN(CC)C(=O)N1CCCC(c2nc(CCOCC3CCOCC3)no2)C1 (stereo not given)  -24%
10. CC(=O)N1CCC(NC[C@@H]2C=C(C)[C@H](Cc3nc4ccccc4n3C)C[C@H]2C(C)C)CC1  -23.7%
11. CCCN(CC1CCOC1)S(=O)(=O)c1ccc(C(F)(F)F)cc1 (stereo not given)  -23.3%
12. CC1CCN(C(=O)CCNc2c(-c3ccc(F)cc3)nc3cnccn23)CC1  -22.5%
13. COCCC(=O)NCC1Cn2cccc2C(=O)N1Cc1ccccc1 (stereo not given)  -20.1%
14. COc1ccc2nc(C[C@@H]3C[C@@H](C(C)C)[C@H](CNC(=O)CC(C)(C)CC(=O)O)C=C3C)[nH]c2c1  -19.4%
15. CCOc1ccc(CC(=O)N2CCC(Cc3nc(-c4cnccn4)no3)CC2)cc1  -18.9%
16. Cc1cccc(OCC(=O)N2CCC[C@H]2c2nc(-c3ccccc3)no2)c1  -18.9%
17. CCOC(=O)c1cn(C2CN(S(=O)(=O)c3cccc(F)c3)C2)nn1  -18.3%
18. CCC1CN(C(=O)c2ccc(C#CC(C)(C)O)o2)CCN1C(C)C (stereo not given)  -18.1%
19. CSc1cccc(CN(C)C(=O)CC2COCCN2)c1 (stereo not given)  -17.4%
20. COc1ccc(CC(=O)N2CCc3nc(C4CC4)nc(-c4ccc(O)cc4)c3CC2)cc1  -15.7%
21. CCN(CC)c1ncccc1CNC(=O)Nc1ccc2c(c1)OCO2  -14.6%
22. O=C(Cc1cccnc1)N1CCCC(c2nc(CCOCC3CCCC3)no2)C1 (stereo not given)  -14.1%
23. CNC(=O)[C@@H]1CN(C(=O)c2ccc(F)c(Cl)c2)C[C@H]1CO  -13.9%
24. COCCNC(=O)[C@H]1C[C@H](Oc2cccnc2)CN1C(=O)NC1CCCCC1  -13.6%
25. Nc1nc(C2CC(NC(=O)CCc3nc4ccc(F)cc4[nH]3)C2)cc(=O)[nH]1 (stereo not given)  -11.3%
26. COc1cccc(C(=O)N2CCC(Cc3nc(-c4cnccn4)no3)CC2)c1  -10.7%
27. COc1ccc(CC(=O)N2CCC(Cc3nc(-c4cnccn4)no3)CC2)cc1Cl  -8.58%
28. CCN1C(=O)CCN(Cc2cnn(CC)c2C)CC12CCOCC2  -8.32%
29. CS(=O)(=O)N1CCC(C2CCN(C(=O)Cc3cccs3)C2)CC1 (stereo not given)  -7.95%
30. COc1ccc(-c2cccc(C(=O)N3CCN(C(=O)c4ccc(F)cc4)CC3)c2)nn1  -5.12%
31. CC(=O)N1CCC(C2CCN(C(=O)CCCc3nc4ccccc4[nH]3)C2)CC1 (stereo not given)  -4.93%
32. Cc1cc2occ(CC(=O)N3CC[C@](C)(O)[C@@H](O)C3)c2cc1Cl  -2.57%
33. COc1ccc(CCC(=O)NCC(=O)N2CCCCCCNC(=O)CC2c2ccccc2)cc1 (stereo not given)  -2.36%
34. COc1cccc(N2C(=O)NC(=NC3CCCC3)C23CCN(C(=O)c2ccc(C)cc2)C3)c1 (stereo not given)  -2.27%
35. COCCc1noc(Cc2c(C)nn(-c3ccccc3)c2C)n1  -1.66%
36. CC(=O)N1CCN(C(=O)C2(Cn3cccn3)CC2)CC(O)C1 (stereo not given)  -1.42%
37. CC1CCN(c2ccc(CNC(=O)CN3CCCc4nc(C5CC5)ncc4C3=O)cc2)CC1  -1.31%
38. Fc1ccc(Cc2nc3nccc(-c4cc5ccccc5o4)n3n2)cc1  -0.828%
39. O=C1NCCC[C@@H]1NC(=O)[C@H]1CN(C(=O)CS(=O)(=O)c2ccccc2)CCN1C(=O)C1CCCCC1  -0.313%
40. COCC(=O)N1CCC(C(=O)N2CCCC(c3nc4ncccc4[nH]3)C2)CC1 (stereo not given)  -0.191%
41. CCNC(=O)[C@@H]1C[C@H](n2cc(CN(C)C(=O)OC)nn2)CN1  0.184%
42. COCCOCc1nc(C2CCCCN2C(=O)Nc2ccc(F)cc2F)no1 (stereo not given)  0.297%
43. COCc1nc2nccc(-c3ccccc3)n2n1  0.903%
44. Cc1ccc(-n2nc(C(=O)N3CC[C@](C)(O)C(C)(C)C3)c(O)cc2=O)cc1  1.18%
45. CCn1ccc(C(=O)N2CCCC(c3noc(COC)n3)C2)n1 (stereo not given)  1.51%
46. CNC(=O)[C@@H]1C[C@@H](O)CN1C1CCN(C(=O)c2ccc(OC)c(F)c2)CC1  1.95%
47. CCn1cc(S(=O)(=O)N2C[C@@H](Oc3ccccc3)C[C@@H]2C(=O)N2CCOCC2)cn1  2.71%
48. Cc1ccc(NC(=O)c2nnn3c2COC(c2ccc(F)cc2)C3)c(Br)c1 (stereo not given)  2.77%
49. O=C(c1cccnc1)N1CCC(Nc2cccnc2)C1 (stereo not given)  3.04%
50. COc1ccc(OC)c(NC(=O)c2cc3n(n2)CC(c2ccc(Cl)cc2)OC3)c1 (stereo not given)  3.27%
51. CCCCc1cc(C[C@H]2CNCC[C@H]2CC(=O)N2CCC(n3c(=O)[nH]c4ccccc43)CC2)no1  3.67%
52. CN1CCCN(C[C@@H]2CN(C(=O)c3ccnn3C)C[C@@H]2CO)CC1  3.91%
53. Cc1nc(-c2ccccc2OC2CN(S(=O)(=O)c3c(C)noc3C)C2)no1  3.92%
54. O=C(Cc1cccc(Cl)c1)N1CCC2(CN[S+](=O)([O-])c3cccnc3O2)C1 (stereo not given)  4.07%
55. COCC1CN(C(=O)c2ccc(C#N)cc2)CC12CCOCC2 (stereo not given)  4.38%
56. COc1ccc(OCc2nc(C)c(CCO)c(=O)n2CC(=O)NCc2ccc(F)cc2)cc1  4.49%
57. Cc1cnc(C(=O)NC2CC(c3nnc(CO)n3C3CC3)C2)[nH]1 (stereo not given)  4.88%
58. O=C1N[C@H](CC(=O)N2CCN(Cc3ccccc3)CC2)C(=O)Nc2ccccc21  7.44%
59. O=c1n(Cc2ccc(F)cc2)nc2n1CCCCC2  13.5%

In order of falling “activity change, negative = cytotoxicity” value:
1. COc1ccc(-c2cc(C[C@H]3CNCC[C@H]3CC(=O)NCCN(C)C)no2)cc1  0.101% [at 172 µM]
2. COc1ccc(-c2ccccc2CN)cc1  -3.51% [at 172 µM]
3. O=C(C[C@@H]1CCNC[C@@H]1Cc1cc(-c2ccc(F)cc2)on1)NCCN1CCOCC1  -4.57% [at 172 µM]
4. COCCN1C(=O)[C@@H]2C[C@@H](CN2C(=O)Nc2ccccc2)Oc2ccccc21  -6.62% [at 172 µM]
5. N#Cc1ccc(CN2CCC[C@H]2c2nc(-c3ccc(F)cn3)no2)cc1  -15.4% [at 172 µM]
6. N#Cc1ccc(CN2C[C@@H]3C[C@H]2C(=O)Nc2ccccc2O3)cc1  -16.4% [at 172 µM]
7. COc1ccc(-c2cccc(C(=O)NC3CC3)c2)nn1  -19.7% [at 172 µM]
8. CCCCc1cc(C[C@H]2CNCC[C@H]2CC(=O)N(CC)CC)no1  -22.1% [at 172 µM]
9. O=C1c2cnc(-c3ccc(O)c(F)c3)nc2OCCN1Cc1ccccc1  -28.2% [at 172 µM]
10. CNC(=O)C(C)(C)N1CCC[C@H]1C(=O)N(C)Cc1ccccc1  -29.2% [at 172 µM]

In the case of `COc1ccc(-c2cccc(C(=O)N3CCC(NC(=O)c4ccc(C(F)(F)F)cc4)CC3)c2)nn1`, the Potency is reported as 39.8 µM (active).
In the case of `COc1cccc(-c2ccnc3nc(Cc4cc(F)cc(F)c4)nn23)c1`, the Potency is reported as 39.8 µM (active).
In the case of `COc1ccc(CNC(=O)c2cc3n(n2)CC(c2ccc4c(c2)OCO4)OC3)c(OC)c1` (stereo not given), the Potency is reported as 35.5 µM (active).
For `O=C1[C@@H]2C[C@@H](CN2Cc2ccc3ccccc3n2)Oc2ccccc2N1Cc1ccccc1`, the Potency was 44.7 µM (active).
With `COc1ccccc1CN1CCc2nc(C3CC3)nc(-c3ccc(O)cc3)c2CC1` the Potency was 44.7 µM (active).
For `COc1ccc(-c2noc(CC3CCN(C(=O)CC4CCCCC4)CC3)n2)cc1`, the Potency was 44.7 µM (active).
For `COc1ccc(CC(=O)N2CCC(Cc3nc(-c4ccccc4)no3)CC2)cc1OC`, the Potency was 35.5 µM (active).
With `COCCOc1ncccc1-c1noc([C@@H]2CCCN2CC(C)(C)C)n1` the Potency was 63.1 µM (active).
For `CC1=C[C@@H](CNC2CCN(C)CC2)[C@H](C(C)C)C[C@H]1Cc1nc2ccccc2[nH]1`, the Potency was 28.2 µM (active).
For `CC1=C[C@@H](CNCC(C)C)[C@H](C(C)C)C[C@H]1Cc1nc2c(C)cccc2[nH]1`, the Potency was 39.8 µM (active).
For `CC1=C[C@@H](CNC(=O)C2CCCCC2)[C@H](C(C)C)C[C@H]1Cc1nc2ccc(F)cc2[nH]1`, the Potency was 28.2 µM (active).
For `CC1=C[C@@H](CN(CC2CC2)CC2CC2)[C@H](C(C)C)C[C@H]1Cc1nc2c(C)cccc2[nH]1`, the Potency was 89.1 µM (active).
In the case of `N#Cc1ccc(S(=O)(=O)N2CC(n3cc(C(=O)NCc4ccccc4)nn3)C2)cc1`, the Potency is reported as 50.1 µM (active).
For `CC(=O)Nc1ccc(-c2c(-c3ccc4c(c3)OCO4)nn(-c3cc(C)ccc3C)c2OC(C)=O)cc1`, the Potency was 39.8 µM (active).
In the case of `C1CCC(COCCc2noc(C3CNC3)n2)C1`, the Potency is reported as 6.31 µM (active).
With `O=C1c2c(nc(COc3ccccc3)n2Cc2ccccc2)NCCN1Cc1cccc(Cl)c1` the Potency was 31.6 µM (active).
In the case of `COc1ccc(CNC(=O)C[C@@H]2CCNC[C@@H]2Cc2cc(-c3ccc(C(C)(C)C)cc3)on2)cc1OC`, the Potency is reported as 25.1 µM (active).
For `CN(Cc1ccccc1)C(=O)C[C@@H]1CCNC[C@@H]1Cc1cc(-c2ccc(C(C)(C)C)cc2)on1`, the Potency was 14.1 µM (active).
For `O=C(C[C@@H]1CCNC[C@@H]1Cc1cc(CSc2ccccc2)on1)NCc1ccc2c(c1)OCO2`, the Potency was 35.5 µM (active).

For `COc1ccc(C(=O)N[C@@H]2CCC[C@@H]2C(=O)NCc2ccc3c(c2)OCO3)cc1`, the “outcome” value was “inactive”.
For `COc1ccccc1C(=O)N1CCC2(C1)C(=NC1CCCC1)NC(=O)N2c1cccnc1` (stereo not given), the “outcome” value was “inactive”.
With `O=C(c1ccc2c(c1)OCO2)N1CCN(c2ccc(Cl)nn2)C(=O)C1` the “outcome” value was “inactive”.
For `Cn1ccnc1CN1CCCC(CCC(=O)Nc2ccccc2F)C1` (stereo not given), the “outcome” value was “inactive”.
For `O=C(NCC1CC1)c1cn(C2CN(C(=O)NCCc3ccccc3)C2)nn1`, the “outcome” value was “inactive”.
In the case of `O=C(O)CN1CCNc2nc(CNc3ccc(F)cc3)n(Cc3ccccc3)c2C1=O`, the “outcome” value is reported as “inactive [at 172 µM]”.
In the case of `Cc1ccc(CN[C@@H]2CO[C@H](CNC(=O)N3CCOCC3)[C@H]2O)cc1`, the “outcome” value is reported as “inactive [at 172 µM]”.
